Values joined by “and” are separate entries in the source; they are usually repeats but may differ in a detail not shown here. Equal entries are not always repeated. Structures can show the parent of a compound that is named as a salt.
Assays:
Experiment in all cases: cell viability relative to vehicle control; higher = less cytotoxic
Conditions in all cases: 10 µM
K562 = system: K562
Method in brief: (§1)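 Each screen used CRISPR-edited mutant and wild-type clones from four leukaemia lines. Compounds were acoustically dispensed at a single 10 µM dose, and CellTiter-Glo luminescence was read after 48 h with the supernatant first removed. Viability was analysed in Genedata Screener and given as percent of the on-plate vehicle control.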

MARIMO = system: MARIMO
Method in brief: as §1

MOLM14 = system: MOLM14
Method in brief: as §1

OCI-AML2 = system: OCI-AML2
Method in brief: as §1

Row | Compound | cell viability (K562; SRSF2 genotype: SRSF2 P95H/wt) | cell viability (K562; SRSF2 genotype: SRSF2 wt/wt) | cell viability (MARIMO; SRSF2 genotype: SRSF2 P95H/wt) | cell viability (MARIMO; SRSF2 genotype: SRSF2 wt/wt) | cell viability (MOLM14; SRSF2 genotype: SRSF2 P95H/wt) | cell viability (MOLM14; SRSF2 genotype: SRSF2 wt/wt) | cell viability (OCI-AML2; SRSF2 genotype: P95H/wt) | cell viability (OCI-AML2; SRSF2 genotype: wt/wt)
1 | CC[C@@H](CO)NCCN[C@@H](CC)CO [Ethambutol HCl] | 99.5% and 99.3% | 98.7% | 99.4% | 112% | 100% | 102% | 104% | 107%
2 | O=C(CNc1ccc2ccccc2c1)N/N=C/c1cc(Br)c(O)c(Br)c1O | 81.1% and 82.1% | 72.8% | 50.8% | 65.4% | 62.3% | 51.7% | 49.8% | 58.5%
3 | COc1cc2c(cc1OC)[C@H]1C[C@@H](OC(=O)[C@@H](N)C(C)C)[C@H](CC(C)C)CN1CC2 [Valbenazine tosylate] | 93.2% and 97.7% | 101% | 108% | 93.9% | 103% | 106% | 97.2% | 96.9%
4 | C=C1/C(=C\C=C2/CCC[C@]3(C)[C@@H]([C@H](C)CCCC(C)C)CC[C@@H]23)C[C@@H](O)C[C@@H]1O [Alfacalcidol] | 90.3% and 95.4% | 99.1% | 82.5% | 82.5% | 84.9% | 94.2% | 98.7% | 110%
5 | CCCCCCC(O)C(=O)O (stereo not given) [2-Hydroxycaprylic acid] | 103% and 102% | 107% | 101% | 105% | 101% | 109% | 105% | 111%
6 | Clc1ccc(C(Cn2ccnc2)OCc2ccsc2Cl)c(Cl)c1 (stereo not given) [Tioconazole] | 69.5% and 76.7% | 71.6% | 69.7% | 71.2% | 62.4% | 69.5% | 59.9% | 63.1%
7 | O=C(CCc1ccc(O)cc1)c1c(O)cc(O)cc1O[C@@H]1O[C@H](CO)[C@@H](O)[C@H](O)[C@H]1O [Phlorizin (Phloridzin)] | 104% and 94.2% | 92.3% | 93% | 102% | 92.2% | 94.8% | 90.1% | 91.7%
8 | OC[C@H]1O[C@@H](c2ccc(F)c(Cc3cc4ccccc4s3)c2)[C@H](O)[C@@H](O)[C@@H]1O [Ipragliflozin (ASP1941)] | 96.6% and 98.5% | 102% | 95.6% | 95.8% | 101% | 99.4% | 99.1% | 95.1%
9 | CC(C(=O)O)C(=O)O [Methylmalonate] | 102% | 100% | 98.2% | 110% | 97% | 103% | 90.5% | 107%
10 | COc1ccc(-c2cc(=O)c3c(O)c(OC)c(O)cc3o2)cc1OC [Eupatilin] | 101% and 99.5% | 97% | 92.3% | 98.2% | 48.7% | 60.2% | 69.4% | 71.2%
11 | CCC(=O)O[C@@H]1CC(=O)O[C@H](C)C/C=C/C=C/[C@H](O)[C@H](C)C[C@H](CC=O)[C@H](O[C@@H]2O[C@H](C)[C@@H](O[C@H]3C[C@@](C)(O)[C@@H](OC(=O)CC)[C@H](C)O3)[C@H](N(C)C)[C@H]2O)[C@H]1OC [Midecamycin] | 84.3% and 87.1% | 89.5% | 89.3% | 102% | 93.3% | 93.7% | 96.2% | 97.4%
12 | O=c1[nH]c(=O)n(C2CCCO2)cc1F (stereo not given) | 107% and 105% | 103% | 96.4% | 108% | 99.7% | 104% | 93.9% | 105%
13 | CN(C)CCC(c1ccc(Cl)cc1)c1ccccn1 (stereo not given) [Chlorpheniramine Maleate] | 100% and 106% | 98.2% | 91.4% | 105% | 94.7% | 101% | 99.4% | 99.1%
14 | C[C@@H]1CC[C@]2(C(=O)O[C@@H]3O[C@H](CO)[C@@H](O)[C@H](O)[C@H]3O)CC[C@]3(C)C(=CC[C@@H]4[C@@]5(C)CC[C@H](O)[C@@](C)(CO)[C@@H]5CC[C@]43C)[C@@H]2[C@]1(C)O [Pedunculoside] | 109% and 108% | 113% | 108% | 97.5% | 107% | 108% | 106% | 104%
15 | CCCSc1ccc2[nH]c(NC(=O)OC)nc2c1 [Albendazole (Albenza)] | 19.1% and 33.6% | 30.6% | 9.83% | 11.3% | 6.95% | 2.47% | 5.18% | 12.9%
16 | CCCOC(C(=O)OC1CCN(C)CC1)(c1ccccc1)c1ccccc1 [Propiverine hydrochloride] | 80.6% and 87.8% | 88.2% | 68.5% | 79.1% | 75.2% | 85.2% | 72.1% | 64.2%
17 | CC(C)(C)[N+]([O-])=Cc1ccc(S(=O)(=O)O)cc1S(=O)(=O)O [NXY-059 (Disufenton sodium)] | 111% and 102% | 109% | 109% | 110% | 104% | 108% | 102% | 104%
18 | Cc1cc(C2CCCCC2)n(O)c(=O)c1 [Ciclopirox ethanolamine] | 59.6% and 58.8% | 47.2% | 21.4% | 26.4% | 8.86% | 2.23% | 18% | 18%
19 | C=CCC(=NOS(=O)(=O)O)S[C@@H]1O[C@H](CO)[C@@H](O)[C@H](O)[C@H]1O (stereo in doubt) [Sinigrin] | 96.4% and 104% | 99.7% | 93.4% | 96.4% | 94.1% | 97.8% | 101% | 101%
20 | C[C@@H]1CN(CC(=O)Nc2ccc3c(c2)Cc2cccc(-c4cc(=O)cc(N5CCOCC5)o4)c2S3)C[C@H](C)O1 | 98.9% and 102% | 99.1% | 82.9% | 86.9% | 56.9% | 55.8% | 51.3% | 64.2%

Row | Compound | cell viability (K562; SRSF2 genotype: SRSF2 P95H/wt) | cell viability (K562; SRSF2 genotype: SRSF2 wt/wt) | cell viability (MARIMO; SRSF2 genotype: SRSF2 P95H/wt) | cell viability (MARIMO; SRSF2 genotype: SRSF2 wt/wt) | cell viability (MOLM14; SRSF2 genotype: SRSF2 P95H/wt) | cell viability (MOLM14; SRSF2 genotype: SRSF2 wt/wt) | cell viability (OCI-AML2; SRSF2 genotype: P95H/wt) | cell viability (OCI-AML2; SRSF2 genotype: wt/wt)
21 | Cn1cc(-c2cnn3c(N)c(Br)c([C@@H]4CCCNC4)nc23)cn1 | 42.2% and 58.8% | 25.3% | 50.4% | 61.6% | 12.8% | 7.07% | 9.84% | 11.1%
22 | NCCNc1ccc(NCCN)c2c1C(=O)c1ccncc1C2=O [Pixantrone Maleate] | 18.2% and 23.9% | 20.5% | 10.7% | 7.14% | 0.24% | 0.35% | 0.25% | 0.85%
23 | CC(C)[C@H](N)C(=O)OCCOCn1cnc2c(=O)nc(N)[nH]c21 [Valaciclovir HCl] | 100% and 99% | 102% | 101% | 111% | 101% | 101% | 98.7% | 112%
24 | COc1ccc(Oc2cc(NCCC(F)(F)F)c3ncc(-c4ccc(C(=O)NC5CC5)c(C)c4)n3n2)c(F)c1F | 103% and 102% | 108% | 67.6% | 77.1% | 58.9% | 42.6% | 71.4% | 72.9%
25 | CC1=C(C/C=C(\C)CCC[C@H](C)CCC[C@H](C)CCCC(C)C)C(=O)c2ccccc2C1=O [Vitamin K1] | 101% and 88.9% | 93.7% | 92.4% | 107% | 88.2% | 98% | 90.7% | 106%
26 | CC(=O)c1ccccc1 [Acetophenone] | 98.7% and 89.7% | 91.4% | 84.5% | 91.5% | 90.6% | 91.1% | 85.3% | 83.6%
27 | CC1=CCC2CC1C2(C)C (stereo not given) | 99.8% and 101% | 99.4% | 95.5% | 94.5% | 98.5% | 99.8% | 97% | 102%
28 | C[C@H]1[C@H](C)CC[C@]2(C(=O)O[C@@H]3O[C@H](CO[C@@H]4O[C@H](CO)[C@@H](O[C@@H]5O[C@@H](C)[C@H](O)[C@@H](O)[C@H]5O)[C@H](O)[C@H]4O)[C@@H](O)[C@H](O)[C@H]3O)CC[C@]3(C)C(=CC[C@@H]4[C@@]5(C)C[C@@H](O)[C@H](O)[C@@](C)(CO)[C@@H]5[C@H](O)C[C@]43C)[C@H]12 [Madecassoside] | 106% and 105% | 103% | 99.8% | 111% | 97.8% | 106% | 99.9% | 110%
29 | CCCCCCCCN=c1ccn(CCCCCCCCCCn2ccc(=NCCCCCCCC)cc2)cc1 [Octenidine Dihydrochloride] | 0.46% and 0.39% | 0.55% | 0.32% | 0.34% | 0.3% | 0.33% | 0.29% | 0.41%
30 | CC(=O)c1ccc(NN=C(C(N)=O)C2=NC(C)(C)Cc3ccccc32)cc1 | 79.9% and 87.9% | 86.9% | 56.1% | 58.1% | 15% | 14.7% | 30.5% | 40.5%
31 | O=S(=O)(NCCNCC=Cc1ccc(Br)cc1)c1cccc2cnccc12 | 77.6% and 78% | 75.8% | 61.2% | 69.1% | 43.2% | 50% | 38.7% | 43.2%
32 | O=C(COc1ccc(C(=O)c2ccccc2)cc1)NC1CCN(Cc2ccccc2)CC1 [Adiporon] | 72.4% and 78.1% | 73.9% | 57.4% | 53.5% | 65.2% | 77.2% | 40.5% | 47.3%
33 | C[C@@H]1CC[C@@]2(OC1)O[C@H]1C[C@H]3[C@@H]4CC=C5C[C@@H](O)C[C@@H](O)[C@]5(C)[C@H]4CC[C@]3(C)[C@H]1[C@@H]2C [Ruscogenin] | 96.3% and 102% | 98% | 98.9% | 103% | 103% | 110% | 89.2% | 94.3%
34 | CC(=O)O[C@]1(C(C)=O)CC[C@H]2[C@@H]3C[C@H](C)C4=CC(=O)CC[C@]4(C)[C@H]3CC[C@@]21C [Medroxyprogesterone acetate] | 82.5% and 92.8% | 94.7% | 104% | 73% | 112% | 102% | 98.5% | 87.5%
35 | CCOC(=O)c1ccc(NC2CCCCC2)c(N)c1 [Ferrostatin-1 (Fer-1)] | 98.7% and 94.8% | 88.4% | 90.6% | 106% | 104% | 102% | 94.3% | 90.4%
36 | CCC[C@@H]1C[C@@H](C(=O)N[C@@H]([C@H]2O[C@H](SC)[C@H](O)[C@@H](O)[C@H]2O)[C@H](C)Cl)N(C)C1 [Clindamycin HCl] | 91.2% and 108% | 102% | 94.1% | 99.9% | 96.5% | 108% | 83.9% | 85.3%
37 | CONC(=O)c1ccccc1Nc1cc(Nc2cc(C)nn2C(C)C)ncc1Cl | 91.8% and 101% | 105% | 93.2% | 101% | 82.9% | 102% | 95.8% | 103%
38 | O=C1C=C2C=C[C@@H](O)[C@H](O)[C@H]2O1 [Griffonilide] | 101% | 96.4% | 98.7% | 104% | 99.3% | 97.2% | 103% | 100%
39 | CC[C@H](Nc1ncnc2[nH]cnc12)c1nc2cccc(F)c2c(=O)n1-c1ccccc1 | 84.3% and 82.3% | 88.8% | 65.6% | 70.5% | 57.3% | 54.8% | 51.2% | 58.6%
40 | CN(Cc1cnc2nc(N)nc(N)c2n1)c1ccc(C(=O)N[C@@H](CCC(=O)O)C(=O)O)cc1 [Abitrexate (Methotrexate)] | 99.8% and 103% | 45.1% | 93% | 93.5% | 103% | 74% | 99.2% | 96.9%

From the supplement of paper PMC10981050
